# Experimental data: PubChem BioAssay AID1159580 (chemical genetic matrix, 2015)
# Values joined by “and” are separate entries in the source; they are usually repeats but may differ in a detail not shown here. Equal values may be shown once. The campaign covered roughly 5,500 compounds. About 2,000 (36%) were called active. Not shown: some 18% with an inconclusive outcome. The list shows a part of the results. A number with no mark means an inactive call. No stated cut-off is given here; in the data, active means normalized growth mostly below about 0.91 (no sharp cut-off); inconclusive means no clear call, values can overlap the other calls; inactive means mostly above about 0.92.
# Test: chemical genetic growth profiling, strain panel (AID 1159580);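 further: tested at 20 µM; growth read once vehicle control cultures reached saturation at 30 °C; 1 = growth at the plate median or of vehicle wells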
# Details: S. cerevisiae deletion strains, growth OD
smiles,measurement,setting,value
CN(C)CCC=C1c2ccccc2C=Cc2ccccc21,normalized growth,"locus YAL013W, strain DEP1, stronger effect = lower value",0.995
same,normalized growth,"locus YAL021C, strain ccr4, stronger effect = lower value",0.893 (active)
same,normalized growth,"locus YAL026C, strain drs2, stronger effect = lower value",0.901 (active)
same,normalized growth,"locus YAL030W, strain snc1, stronger effect = lower value",0.982
same,normalized growth,"locus YAL040C, strain CLN3, stronger effect = lower value",1.07
same,normalized growth,"locus YBL061C, strain skt5, stronger effect = lower value",0.995
same,normalized growth,"locus YBR009C, strain hhf1, stronger effect = lower value",0.99
same,normalized growth,"locus YBR021W, strain FUR4, stronger effect = lower value",0.958
same,normalized growth,"locus YBR023C, strain chs3, stronger effect = lower value",0.978
same,normalized growth,"locus YBR171W, strain sec66, stronger effect = lower value",1
same,normalized growth,"locus YBR229C, strain ROT2, stronger effect = lower value",0.995
same,normalized growth,"locus YBR231C, strain swc5, stronger effect = lower value",0.997
same,normalized growth,"locus YBR279W, strain paf1, stronger effect = lower value",0.979
same,normalized growth,"locus YCL011C, strain gbp2, stronger effect = lower value",0.984
same,normalized growth,"locus YCL016C, strain dcc1, stronger effect = lower value",0.954
same,normalized growth,"locus YCL029C, strain bik1, stronger effect = lower value",1
same,normalized growth,"locus YCL061C, strain MRC1 (second series), stronger effect = lower value",0.999
same,normalized growth,"locus YCL061C, strain MRC1, stronger effect = lower value",0.992
same,normalized growth,"locus YCL069W, strain vba3, stronger effect = lower value",0.993
same,normalized growth,"locus YCR088W, strain abp1, stronger effect = lower value",0.998
same,normalized growth,"locus YDL005C, strain med2, stronger effect = lower value",0.991
same,normalized growth,"locus YDL035C, strain GPR1, stronger effect = lower value",0.954
same,normalized growth,"locus YDL040C, strain nat1, stronger effect = lower value",0.967
same,normalized growth,"locus YDL074C, strain BRE1, stronger effect = lower value",0.956
same,normalized growth,"locus YDL101C, strain DUN1, stronger effect = lower value",1.02
same,normalized growth,"locus YDL134C, strain PPH21, stronger effect = lower value",0.996
same,normalized growth,"locus YDL185W, strain tfp1, stronger effect = lower value",0.949
same,normalized growth,"locus YDL192W, strain arf1, stronger effect = lower value",0.988
same,normalized growth,"locus YDR001C, strain nth1, stronger effect = lower value",0.983
same,normalized growth,"locus YDR069C, strain doa4, stronger effect = lower value",0.918
same,normalized growth,"locus YDR101C, strain arx1, stronger effect = lower value",1.05
same,normalized growth,"locus YDR137W, strain rgp1, stronger effect = lower value",1.18 [resistant] (active)
same,normalized growth,"locus YDR150W, strain NUM1, stronger effect = lower value",0.987
same,normalized growth,"locus YDR159W, strain sac3, stronger effect = lower value",1
same,normalized growth,"locus YDR162C, strain NBP2, stronger effect = lower value",0.95
same,normalized growth,"locus YDR195W, strain ref2",1.05
same,normalized growth,"locus YDR297W, strain sur2, stronger effect = lower value",0.971
same,normalized growth,"locus YDR318W, strain mcm21, stronger effect = lower value",0.982
same,normalized growth,"locus YDR334W, strain swr1, stronger effect = lower value",0.958
same,normalized growth,"locus YDR335W, strain msn5, stronger effect = lower value",0.969
same,normalized growth,"locus YDR388W, stronger effect = lower value",0.959
same,normalized growth,"locus YDR392W, strain spt3, stronger effect = lower value",0.988
same,normalized growth,"locus YDR502C, strain sam2, stronger effect = lower value",0.996
same,normalized growth,"locus YEL003W, strain gim4, stronger effect = lower value",0.987
same,normalized growth,"locus YEL037C, strain rad23, stronger effect = lower value",1
same,normalized growth,"locus YEL061C, strain CIN8 (second series), stronger effect = lower value",0.982
same,normalized growth,"locus YEL061C, strain CIN8, stronger effect = lower value",0.99
same,normalized growth,"locus YER002W, strain NOP16, stronger effect = lower value",1.04
same,normalized growth,"locus YER015W, strain faa2, stronger effect = lower value",0.969
same,normalized growth,"locus YER016W, strain bim1, stronger effect = lower value",0.998
same,normalized growth,"locus YER110C, stronger effect = lower value",0.984
same,normalized growth,"locus YER111C, strain swi4, stronger effect = lower value",0.993
same,normalized growth,"locus YER155C, strain BEM2 (second series), stronger effect = lower value",0.967
same,normalized growth,"locus YER155C, strain BEM2, stronger effect = lower value",1.02
same,normalized growth,"locus YER167W, strain BCK2, stronger effect = lower value",0.999
same,normalized growth,"locus YFR010W, strain ubp6, stronger effect = lower value",0.95
same,normalized growth,"locus YGL078C, strain dbp3, stronger effect = lower value",0.985
same,normalized growth,"locus YGL086W, strain mad1, stronger effect = lower value",1.01
same,normalized growth,"locus YGL167C, strain pmr1, stronger effect = lower value",0.976
same,normalized growth,"locus YGL173C, strain kem1, stronger effect = lower value",1
same,normalized growth,"locus YGL227W, strain vid30, stronger effect = lower value",0.97
same,normalized growth,"locus YGL240W, strain doc1, stronger effect = lower value",1.02
same,normalized growth,"locus YGL248W, strain PDE1, stronger effect = lower value",0.998
same,normalized growth,"locus YGL253W, strain hxk2, stronger effect = lower value",0.988
same,normalized growth,"locus YGR135W, strain pre9, stronger effect = lower value",0.919
same,normalized growth,"locus YGR252W, strain gcn5, stronger effect = lower value",0.904
same,normalized growth,"locus YHR013C, strain ard1, stronger effect = lower value",0.945
same,normalized growth,"locus YHR027C, strain rpn1, stronger effect = lower value",0.953
same,normalized growth,"locus YHR030C, strain SLT2, stronger effect = lower value",0.983 and 1.01
same,normalized growth,"locus YHR079C, strain IRE1 (second series), stronger effect = lower value",0.984
same,normalized growth,"locus YHR079C, strain IRE1, stronger effect = lower value",1.02
same,normalized growth,"locus YHR094C, strain hxt1, stronger effect = lower value",0.99
same,normalized growth,"locus YHR129C, strain ARP1, stronger effect = lower value",0.993
same,normalized growth,"locus YHR142W, strain chs7, stronger effect = lower value",0.959
same,normalized growth,"locus YHR200W, strain rpn10, stronger effect = lower value",0.998
same,normalized growth,"locus YIL066C, strain RNR3, stronger effect = lower value",0.974
same,normalized growth,"locus YIL073C, strain SPO22, stronger effect = lower value",0.94
same,normalized growth,"locus YIL125W, strain kgd1, stronger effect = lower value",1.02
same,normalized growth,"locus YIR030C, strain dcg1, stronger effect = lower value",0.988
same,normalized growth,"locus YJL092W, strain hpr5, stronger effect = lower value",0.98
same,normalized growth,"locus YJL095W, strain BCK1 (second series), stronger effect = lower value",0.98
same,normalized growth,"locus YJL095W, strain BCK1, stronger effect = lower value",0.903 and 1.02
same,normalized growth,"locus YJL115W, strain asf1, stronger effect = lower value",0.951
same,normalized growth,"locus YJL129C, strain trk1, stronger effect = lower value",1.01
same,normalized growth,"locus YJL134W, strain LCB3, stronger effect = lower value",0.988
same,normalized growth,"locus YJL154C, strain vps35, stronger effect = lower value",0.979
same,normalized growth,"locus YJL164C, strain tpk1, stronger effect = lower value",0.998
same,normalized growth,"locus YJL166W, strain qcr8, stronger effect = lower value",0.996
same,normalized growth,"locus YJL187C, strain SWE1 (second series), stronger effect = lower value",1.01
same,normalized growth,"locus YJR043C, strain POL32, stronger effect = lower value",1.04
same,normalized growth,"locus YJR066W, strain TOR1, stronger effect = lower value",0.956
same,normalized growth,"locus YJR075W, strain HOC1, stronger effect = lower value",0.982
